High-throughput results deposited in PubChem by National Center for Advancing Translational Sciences (NCATS).
KB-V1 cytotox: KB-V1 MDR subline cytotoxicity; KB-V1 MDR cells viability, CellTiter-Glo, 72 h; Potency, µM (doses to about 46.1 µM), hits mostly cytotoxic; 400,000 compounds, 3.4% hits; also: nearly all actives have a fitted effect of over 60% in size
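Drug-selected KB-V1 cells, grown in DMEM lacking phenol red with 10% FBS, receive compound titrations; after three days at 37 degrees C, surviving cell ATP is quantified by CellTiter-Glo luminescence and responses normalized and curve-fitted.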
DT40 TDP1 CPT: DT40-hTDP1 cell growth loss with CPT; chicken DT40 Tdp1-/-;hTDP1 cells + 20 nM CPT, ATP luminescence, 48 h; 420,000 compounds, 12% hits; Potency, µM (top dose mostly 46.2 µM), inactives show at the highest dose activity change, negative = growth inhibition, usual class: inhibitors; also: nearly all actives have a fitted effect of over 55% in size
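Chicken DT40 Tdp1-/- cells stably complemented with human TDP1 were seeded at 400 cells/well in medium containing 20 nM camptothecin, exposed to pin-transferred compounds, and grown at 37 °C for at least 48 hr. Viability was read as ATP luminescence.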
HT1080-NT tox: kills 2HG-producing HT-1080-NT fibrosarcoma cells. HT-1080-NT fibrosarcoma viability, CellTiter-Glo ATP luminescence, 48 h. 360,000 compounds, 1.6% hits. Potency, µM (doses to about 46.1 µM), inactives show top-dose activity, negative = less viability, most hits filed as cytotoxic. AID 686970;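 also: NT is the 2HG producing partner of a matched IDH1 knockdown line; 0% = DMSO-treated cells and -100% = media-only wells without cells; nearly all actives have a fitted effect of over 55% in size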
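A 48-hour cytotoxicity screen used HT-1080-NT cells plated 2 hours before compound delivery. ATP-based CellTiter-Glo luminescence measured viability, normalized to DMSO and no-cell controls.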
DT40 TDP1 no CPT: qHTS for Inhibitors of human tyrosyl-DNA phosphodiesterase 1 (TDP1): qHTS in cells in absence of CPT; Potency, µM (top dose mostly 46.2 µM), for inactives: top-dose activity change, negative = growth inhibition, most hits filed as inhibitors; DT40 Tdp1-/- hTDP1 cells, no CPT, ATP luminescence, 48 h; 420,000 compounds, 15% hits; also: nearly all actives have a fitted effect of over 55% in size
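Seeded 400 DT40-hTDP1 cells/well (vehicle DMSO, no 20 nM CPT); pinned compounds; ≥48 hr at 37 °C; CellTiter-Glo luminescence as viability measure.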
KB-3-1 cytotox: KB-3-1 parental cell cytotoxicity; 400,000 compounds, 1.4% hits; Potency, µM (highest dose often 46.1 µM), hits mostly cytotoxic; KB-3-1 viability, CellTiter-Glo ATP luminescence, 72 h; AID 1347075; also: nearly all actives have a fitted effect of over 60% in size
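Cytotoxicity measured as CellTiter-Glo luminescence after 72 h at 37 C. Compound titrations were pinned onto drug-naive KB-3-1 parental adenocarcinoma cells grown in DMEM with 10% FBS, and normalized data fitted to concentration-response curves.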
HT1080 IDH1KD tx: kills HT-1080 cells with IDH1 knockdown. AID 686971. 360,000 compounds, 2% hits. HT-1080 IDH1 knockdown viability, ATP luminescence, 48 h. Potency, µM (doses to about 46.1 µM), inactives show at the highest dose activity, negative = toxicity, most hits filed as cytotoxic;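 also: 0% = DMSO wells and -100% = cell-free medium wells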
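Cytotoxicity counter-line: IDH1KD HT-1080, 48 h, CellTiter-Glo. Curves classed by r2, magnitude and activity.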
* = called active by the depositor; i = inactive; ? = inconclusive; . = no result shown; [ ] = dose if it differs, or a comment. Shown are actives, neighbours in structure and some others; about 19% of the full set was active somewhere. Calls follow the shape of the dose curve; as a rule, active = well fitted curve in the direction sought with a large enough effect; inconclusive = small, poorly fitted or top-dose-only effect, or another doubt; inactive = no such curve, though single readings can be large; an effect the other way counts as inactive or inconclusive. Unless noted, % is scaled to controls: 0 for no effect and ±100 for the full control effect; potency is read from the fitted curve at half-maximal effect.

SMILES	KB-V1 cytotox	DT40 TDP1 CPT	HT1080-NT tox	DT40 TDP1 no CPT	KB-3-1 cytotox	HT1080 IDH1KD tx
Cc1cccc(NC(=O)c2cnn(-c3ccc(F)cc3)c2C2CCNCC2)c1C	i	-28.5%	-20.3%	-27.2%	i	-10.6%
C=CCn1c(Cc2cccs2)nnc1SCC(=O)Nc1ccc(C(=O)OCC)cc1	i	-8.2%	2.5%	-14.1%	i	-7.9%
Cc1nc2c(C#N)cnn2c2c1CCN2CC1CCCO1 (stereo not drawn)	i	-28.7%	2.3%	10.4%	i	-3.6%
CCCCCCC(=O)Nc1nc(C)c(-c2csc(Nc3ccc(Cl)cc3)n2)s1	i	2.31µM*	20.6µM*	4.61µM*	?	?
Cc1ccc(C(NC(=O)N2CCOCC2)=C(Cl)Cl)cc1F	i	6.51µM*	?	16.4µM*	i	14.1µM*
COc1cc(C2SCC(=O)N2Cc2ccccc2)ccc1O (stereo not drawn)	i	-16.1%	2.0%	-9.7%	i	1.1%
CCOC(=O)c1ccccc1NC(=O)N1CCCN(S(=O)(=O)c2ccc3c(ccn3CC)c2)CC1	14.6µM*	.	.	.	?	.
CCCn1c(=O)c2sccc2n2c(CCCC(=O)Nc3ccc(C)c(F)c3)nnc12	.	?	.	23.1µM*	.	.
CN(C(=O)c1cc(COc2ccc(F)cc2Cl)on1)C1CCOC1 (stereo not drawn)	i	?	8.2%	?	i	4.0%
Cc1cccc(CS(=O)(=O)Cc2ccc(C(=O)NCc3ccc(Cl)cc3)o2)c1	.	16.4µM*	.	23.1µM*	.	.
CC(OC(=O)c1ccc2ncsc2c1)C(=O)Nc1cccc(Cl)c1 (stereo not drawn)	i	-19.2%	-7.2%	?	i	7.8%
Cc1csc2nc(O)c(C(=O)NCCCN3CCCC3=O)c(=O)n12	18.4µM*	9.3%	16.5%	-4.0%	i	0.4%
CCC1CN(Cc2cn[nH]c2-c2ccc(F)cc2)Cc2cc(OC)ccc2O1 (stereo not drawn)	.	?	.	20.6µM*	.	.
CC(C)Sc1nnc2c3ccccc3n(C)c2n1	.	?	1.8%	?	.	4.7%
COc1cc(OC)c(-c2sc(Nc3ccccc3)n[n+]2-c2ccc(F)cc2)cc1OC	i	?	1.1%	-24.6%	i	0.1%
Cc1cc(-c2nn(-c3ccccc3F)cc2CN2CCN(c3ccccn3)CC2)c(C)s1	16.4µM*	13µM*	-4.1%	11.6µM*	i	?
Cc1c(Cl)cccc1NC(=O)COC(=O)c1c2c(nc3ccccc13)CCN(Cc1ccccc1)C2	2.06µM*	?	?	16.4µM*	?	?
Cc1ccc(C)c(NC(=O)c2cc3ccccn3n2)c1	?	-23.2%	10.6%	-27.0%	i	0.3%
O=C(NNC(=O)c1ccccc1O)c1ccc(Cl)c(S(=O)(=O)N2CCc3ccccc32)c1	?	20.6µM*	?	20.6µM*	?	?
CCOC(=O)C1=C(C)NC(=O)NC1c1ccc(-c2ccc(Cl)cc2)o1 (stereo not drawn)	20.6µM*	-9.7%	-23.7%	?	?	?
OCCN1CCN(Cc2ccc3c(c2)CN(Cc2ccc4ccccc4c2)CCO3)CC1	.	-6.1%[9.04 µM]	.	-14.1%	.	.
CCOc1ccc(Sc2cc(C(=O)NCc3ccccc3Cl)c3ccccc3n2)cc1	.	?	.	13µM*	.	.
COc1ccc(S(=O)(=O)Nc2ccc3c(c2)C(=O)N([C@H](C)CO)C[C@H](C)[C@@H](CN(C)S(=O)(=O)c2c(C)noc2C)O3)cc1	i	-1.0%	4.7%	-20.4%	i	6.7%
COc1ccc(CNC(=O)CSc2nc3cccnc3s2)cc1	i	-0.8%	2.0%	-16.3%	i	3.7%
CC(NC(=O)c1ccc([N+](=O)[O-])o1)C12CC3CC(CC(C3)C1)C2 (stereo not drawn)	?	?	18.4µM*	?	?	?
SMILES	KB-V1 cytotox	DT40 TDP1 CPT	HT1080-NT tox	DT40 TDP1 no CPT	KB-3-1 cytotox	HT1080 IDH1KD tx
Cc1cc(Cl)ccc1OCC(=O)NNC(=O)C1CCCO1 (stereo not drawn)	i	1.9%	17.2%	-2.1%	i	11.0%
O=C(CC(CC(=O)c1ccccc1)c1ccccn1)c1ccccc1	i	?	0.6%	14.6µM*	i	-12.7%
Nc1nnc2c(n1)[nH]c1ccccc12	?	-19.3%	.	?	i	.
CCCCn1c(-c2ccc(C(C)(C)C)cc2)nc2cc3[nH]c(=O)c(C(C)C)nc3cc21	i	?	1.4%	14.6µM*	i	5.9%
Cc1ccc(Cl)cc1NC(=O)C(NS(=O)(=O)c1cccc2nsnc12)c1ccccc1 (stereo not drawn)	i	?	.	?	i	.
Cc1cc(C)c(NC(=O)C2CCN(C(=O)N3CCOc4ccccc43)CC2)c(C)c1	i	?	.	?	i	.
O=C(C1CCC(CNS(=O)(=O)c2cccs2)CC1)N1CCN(c2ccc(F)cc2)CC1 (stereo not drawn)	i	?	-13.4%	20.6µM*	?	-16.6%
O=C(Cn1nc(-c2ccccc2)ccc1=O)N1CCCCC1	i	8.9%	6.2%	3.1%	i	-1.3%
O=C(NCc1ccc(C(F)(F)F)cc1)C12CN(Cc3ccccc3)CC1C(c1cccc([N+](=O)[O-])c1)=NO2 (stereo not drawn)	i	-102.8%	15.4%	16.4µM*	i	3.6%
CC(C)Cc1ccc(CN2CCCC(NC(=O)c3ccnn3C)C2)cc1 (stereo not drawn)	.	18.4µM*	-12.7%	23.1µM*	.	-19.0%
Cc1cc(C)cc(NC(=O)CSc2nc3c(c(=O)n2C)SC(C)C3)c1 (stereo not drawn)	i	-28.5%	-19.7%	-22.0%	i	-13.5%
Cc1ccc(OCC(=O)OC2=C(C(=O)c3ccccc3)N(C)S(=O)(=O)c3ccccc32)cc1	?	?	.	4.11µM*	i	.
O=C(CCc1ccccc1)N[C@@H]1c2ccccc2CC[C@H]1OCc1ccccc1	i	?	?	11.6µM*	i	-25.2%
O=C(Nc1ccc(Cl)c(Cl)c1)N(Cc1c[nH]c2ccccc12)C1CCCCC1	i	5.8µM*	.	9.2µM*	i	.
CCC(C)(C)NC(=O)Cc1ccccc1OC	i	-0.3%	-1.1%	-9.0%	i	12.1%
Cc1csc2nc(O)c(C(=O)NC3CCCCCC3)c(=O)n12	?	?	-25.9%	5.17µM*	i	-21.6%
